Results: PubChem BioAssay (EPA / NIEHS)
The source made the active and inactive calls. How the source made its calls: active means hit-call score of the fitted dose curve at least 0.9, where 1 is the maximum; inactive means score below 0.9.

test: APR_HepG2_MitoMass_72hr: Apredica 72-hour HepG2 Assay for Mitochondrial Mass (AID 2282924); settings: high-content imaging, actives raise or lower the signal;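 further: MitoTracker Red CMXRos stain intensity per cell imaged as mitochondrial mass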
Method: APR_HepG2_72hr is a cell-based, multiplexed-readout assay that uses HepG2, a human liver cell line, with measurements taken at 72 hours after chemical dosing in a 384-well plate.APR_HepG2_MitoMass_72hr is one of 10 assay component(s) measured or calculated from the APR_HepG2_72hr assay. It is designed to make measurements of cell phenotype, a form of morphology reporter, as detected with fluorescence intensity signals by HCS Fluorescent Imaging technology.Data from the assay component APR_HepG2_MitoMass_72hr was analyzed into 1 assay endpoint. This assay endpoint, APR_HepG2_MitoMass_72hr, was analyzed with bidirectional fitting relative to DMSO as the negative control and baseline of activity. Using a type of morphology reporter, gain or loss-of-signal activity can be used to understand changes in the signaling. Furthermore, this assay endpoint can be referred to as a primary readout, because this assay has produced multiple assay endpoints where this one serves a signaling function. To generalize the intended target to other relatable targets, this assay endpoint is annotated to the cell morphology intended target family, where the subfamily is organelle conformation.
Cells were treated with dimethyl sulfoxide (DMSO) as a solvent control at a final concentration of 0.5% v/v or with compounds in DMSO with a resulting final DMSO concentration of 0.5% v/v. Compound treatment was done at concentrations of 0.39, 0.78, 1.56, 3.12, 6.24, 12.5, 25, 50, 100, and 200 uM in duplicate on each plate. Cells were treated with compounds for 1, 24, or 72 hr. Carbonyl […] m-chloro-phenylhydrazone (CCCP) and taxol were used as positive controls for mitochondrial function and cytoskeletal stability, respectively; DMSO served as the negative control for this experiment. Cells were fixed by the direct addition of 50 uL formaldehyde in Hank's Balanced Salt Solution (HBSS) to a final concentration of 3.7%. After incubation in the fixation medium for 30 min at room temperature (293-298 K), cells were rinsed twice with HBSS and treated with cell permeabilization buffer (16 uL of 0.5% Triton X-100) for 10 min at room temperature (293-298 K) before labeling. For mitochondrial membrane potential and mitochondrial measurements, pre-fixed cells were incubated with 50 uL of MitoTracker Red CMXRos (Invitrogen) at a concentration of 250 nM for 30 min before fixation. In the remaining cases, post-fixed cells were labeled by incubation with a multiplexed mixture of primary antibodies in HBSS for 60 min at room temperature (293-298 K) to detect immunoreactivity of c-Jun (1:500), phospho-histone H3 (1:100), phospho-histone H2A.x (1:200), p53 (1:400), alpha-tubulin (1:200) and Hoechst 33342 (2 ug/mL). Cells were labeled for multiplexed imaging on two separate plates: a) Hoechst 33342, MitoTracker Red, phospho-histone H3, and alpha-tubulin, and b) Hoechst 33342, phospho-histone H2A.x, and c-Jun. A final rinse with HBSS (50 uL) was performed before analysis. The primary and secondary antibodies for the proteins were phospho-histone H3 (rabbit anti-phospho-histone H3 and FITC-donkey anti-rabbit IgG), phospho-histone H2A.x (mouse anti-phospho-histone H2A.x and FITC-donkey anti-mouse IgG), c-Jun (rabbit anti-phospho-c-Jun and Cy3-donkey anti-rabbit IgG), p53 (sheep anti-p53 and Cy5-donkey anti-sheep IgG), alpha-tubulin (mouse anti-alpha-tubulin and Cy5-donkey anti-mouse IgG). These antibodies are available as the CellCiphr HepG2 assay kit (Millipore).Digital images of each well were captured using a Cellomics ArrayScan VTI (Thermo Scientific Cellomics) (0.8 NA objective, 0.63x optical coupler, and XF-93 filter set) at 20x magnification. The images were acquired using the autofocus feature of the ArrayScan instrument, which entails the following steps. First, the camera focuses on channel 1 (Hoechst 33342), where nuclei are identified. Second, a Z offset of 1 um is used for capturing mitochondria (MitoTracker Red). […]

Structure (SMILES)	outcome	AC50
Oc1cc(Cl)c(Cl)cc1Cl	inactive	–
Oc1c(Cl)cc(Cl)cc1Cl	inactive	–
O=C(N[C@H]1CN2CCC1CC2)c1ccc2c(c1)OCCO2	inactive	–
Clc1cccc(Cl)c1	inactive	–
O=C(O)C1(c2ccc3c(c2)OC[C@H](Cc2ccc(-c4ccccc4)cc2)[C@H]3O)CCCC1	–	112 µM (active)
N#Cc1cccnc1	inactive	–
CC(C)(C)c1ccccc1O	inactive	–
OCCN(CCO)CCO	inactive	–
Clc1cccc(Cl)c1Cl	inactive	–
CCCCCCCCCCCCc1cccc(S(=O)(=O)O)c1	inactive	–
CC(C)O.CC(C)O.OCCN(CCO)CCO.OCCN(CCO)CCO.[Ti]	inactive	–
CN(C)C(=S)S	–	0.0391 µM (active)
Cc1cc(C)cc(C)c1	inactive	–
